Laboratory results taken from the supplement of paper PMC12494721.
Structures can show the parent of a compound that is named as a salt.

Key:
Conditions in all cases: incubation time: 27 h, anaerobic, 37 °C;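 for the amine columns active = adjusted P below 0.05 in both replicates with a change the same way and a mean fold change under 0.8 or over 1.25; inactive = the rest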
[1] = test system: Clostridium sporogenes DSM 1664; experiment: growth (OD595) fold change vs plate DMSO controls (fold change (ratio)); higher = more growth
Outline: (§1)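 Shaken 96-well cultures in mGAM, grown anaerobically for 27 h at 37 °C, were read at 595 nm. OD came from blank-subtracted readings, corrected for background with 20 µM compound solutions in water and scaled by a calibration factor of 5. Growth is the fold change versus the plate's median DMSO control. Values average 2 biological replicates, and any fold change above 1.5 is NA.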

Escherichia coli IAI1 [2] = experiment: as above
Outline: as §1

[3] = test system: Klebsiella aerogenes DSM 30053; experiment: as above
Outline: as §1

[4] = test system: Ruminococcus gnavus DSM 108212; experiment: as above
Outline: as §1

[5] = test system: Klebsiella aerogenes DSM 30053; experiment: fold change of Histamine concentration vs plate DMSO controls (fold change (ratio)); higher = more amine produced, active = hit call of the paper (significant change in both replicates, either direction)
Outline: (§2)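 Using LC–triple-quadrupole MS with dynamic MRM, amines were quantified against external calibration curves and corrected for drift within each batch. Samples were whole anaerobic mGAM cultures of four gut strains, grown 27 h at 37 °C from OD 0.1 before 1:1 dilution, extracted with cold acetonitrile/methanol containing 0.1% formic acid and centrifuged. Compounds were present at 20 µM final (sweeteners at 50 µM final). The numbers are fold changes versus plate DMSO controls, each the mean of 2 biological replicates.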

[6] = test system: Clostridium sporogenes DSM 1664; experiment: fold change of Tryptamine concentration vs plate DMSO controls (fold change (ratio)); higher = more amine produced, active = hit call of the paper (significant change in both replicates, either direction)
Outline: as §2

[7] = test system: Ruminococcus gnavus DSM 108212; experiment: as above
Outline: as §2

Escherichia coli IAI1 [8] = experiment: fold change of Putrescine concentration vs plate DMSO controls (fold change (ratio)); higher = more amine produced, active = hit call of the paper (significant change in both replicates, either direction)
Outline: as §2

[9] = test system: Klebsiella aerogenes DSM 30053; experiment: as above
Outline: as §2

Escherichia coli IAI1 [10] = experiment: fold change of Cadaverine concentration vs plate DMSO controls (fold change (ratio)); higher = more amine produced, active = hit call of the paper (significant change in both replicates, either direction)
Outline: as §2

[11] = test system: Klebsiella aerogenes DSM 30053; experiment: as above
Outline: as §2

[12] = test system: Ruminococcus gnavus DSM 108212; experiment: fold change of 2-Phenylethylamine concentration vs plate DMSO controls (fold change (ratio)); higher = more amine produced, active = hit call of the paper (significant change in both replicates, either direction)
Outline: as §2

Compound | growth [1] | growth (Escherichia coli IAI1 [2]) | growth [3] | growth [4] | fold change of Histamine concentration [5] | fold change of Tryptamine concentration [6] | fold change of Tryptamine concentration [7] | fold change of Putrescine concentration (Escherichia coli IAI1 [8]) | fold change of Putrescine concentration [9] | fold change of Cadaverine concentration (Escherichia coli IAI1 [10]) | fold change of Cadaverine concentration [11] | fold change of 2-Phenylethylamine concentration [12]
CC(C)C[C@H](NC(=O)[C@@H](O)[C@H](N)Cc1ccccc1)C(=O)O [Ubenimex] (20 µM) | 1.02 | 0.971 | 0.969 | 0.332 | 0.887 (inactive) | 1.15 (inactive) | 0.148 (active) | 1.04 (inactive) | 0.95 (inactive) | 0.936 (inactive) | 0.973 (inactive) | 0.168 (active)
CC(=C(CCO)SSCC1CCCO1)N(C=O)Cc1cnc(C)nc1N (stereo in doubt) [Fursultiamine hydrochloride] (20 µM) | 1.08 | 1.03 | 0.989 | 0.992 | 1.04 (inactive) | 0.983 (inactive) | 0.969 (inactive) | 1.09 (inactive) | 1.01 (inactive) | 0.973 (inactive) | 0.986 (inactive) | 0.967 (inactive)
O=C(Cn1ccnc1[N+](=O)[O-])NCCO [Etanidazole] (20 µM) | 0.988 | 1.01 | 1.06 | 0.954 | 0.832 (inactive) | 0.98 (inactive) | 1.28 (active) | 0.91 (inactive) | 1.03 (inactive) | 1.02 (inactive) | 1.11 (inactive) | 1.83 (active)
CN1CCOC(c2ccccc2)c2ccccc2C1 (stereo not drawn) [Nefopam hydrochloride] (20 µM) | 1.09 | 1 | 0.963 | 1.09 | 0.855 (inactive) | 1.1 (inactive) | 1.02 (inactive) | 1.03 (inactive) | 0.94 (inactive) | 0.943 (inactive) | 1.03 (inactive) | 1.03 (inactive)
CC(=O)OCC(=O)NCCCOc1cccc(CN2CCCCC2)c1 [Roxatidine acetate hydrochloride] (20 µM) | 1.02 | 1.06 | 1.01 | 0.677 | 0.958 (inactive) | 0.989 (inactive) | 0.972 (inactive) | 1.27 (inactive) | 1.01 (inactive) | 1.18 (inactive) | 1.01 (inactive) | 0.905 (inactive)
CCOc1ccc(Cc2nccc3cc(OCC)c(OCC)cc23)cc1OCC [Ethaverine hydrochloride] (20 µM) | 0.848 | 0.99 | 0.954 | 1.05 | 1 (inactive) | 0.945 (inactive) | 0.935 (inactive) | 1.05 (inactive) | 1.01 (inactive) | 1.03 (inactive) | 0.982 (inactive) | 0.895 (inactive)
CCc1cccc2c3c([nH]c12)C(CC)(CC(=O)O)OCC3 (stereo not drawn) [Etodolac] (20 µM) | 1.08 | 1.03 | 1.1 | 1.06 | 1.06 (inactive) | 0.981 (inactive) | 1.06 (inactive) | 0.968 (inactive) | 0.949 (inactive) | 0.975 (inactive) | 0.991 (inactive) | 1.12 (inactive)
CCOC(=O)C(C)(N)Cc1cc(I)c(Oc2cc(I)c(O)c(I)c2)c(I)c1 (stereo not drawn) [Etiroxate hydrochloride] (20 µM) | 1.06 | 1.02 | 1.02 | 1.14 | 1.04 (inactive) | 1.03 (inactive) | 0.923 (inactive) | 0.951 (inactive) | 0.99 (inactive) | 0.958 (inactive) | 1 (inactive) | 1.01 (inactive)
C[N+](C)(C)CCCCCC[N+](C)(C)C [Hexamethonium dibromide dihydrate] (20 µM) | 0.959 | 0.998 | 1 | 0.892 | 1.02 (inactive) | 1.02 (inactive) | 1.03 (inactive) | 1.04 (inactive) | 0.982 (inactive) | 0.984 (inactive) | 1 (inactive) | 1.01 (inactive)
O=c1[nH]c(=O)n([C@H]2C[C@H](O)[C@@H](CO)O2)cc1/C=C/Br [Brivudine] (20 µM) | 1.08 | 1.06 | 1.02 | 1.06 | 0.978 (inactive) | 1.03 (inactive) | 1.04 (inactive) | 0.968 (inactive) | 1 (inactive) | 0.982 (inactive) | 1 (inactive) | 1.08 (inactive)
CCOC(=O)C1=C[C@]2(CC)CCCN3CCc4c(n1c1ccccc41)[C@@H]32 [Vinpocetine] (20 µM) | 0.883 | 0.979 | 1.03 | 1.14 | 0.922 (inactive) | 0.964 (inactive) | 0.955 (inactive) | 0.995 (inactive) | 1.02 (inactive) | 1.02 (inactive) | 1.02 (inactive) | 0.972 (inactive)
Cc1c(-c2ccccc2)oc2c(C(=O)OCCN3CCCCC3)cccc2c1=O [Flavoxate hydrochloride] (20 µM) | 1.09 | 1.01 | 1.06 | 1.14 | 1.01 (inactive) | 1.05 (inactive) | 1.03 (inactive) | 1 (inactive) | 1 (inactive) | 1.03 (inactive) | 1 (inactive) | 1.02 (inactive)
CCCCc1oc2ccccc2c1C(=O)c1cc(I)c(OCCN(CC)CC)c(I)c1 [Amiodarone hydrochloride] (20 µM) | 1.17 | 1.02 | 0.991 | 0.65 | 1.06 (inactive) | 1.1 (inactive) | 0.75 (active) | 0.96 (inactive) | 1.02 (inactive) | 1.04 (inactive) | 0.985 (inactive) | 0.89 (inactive)
CCC(=O)O[C@@H]1CC(=O)O[C@H](C)C/C=C/C=C/[C@H](O)[C@H](C)C[C@H](CC=O)[C@H](O[C@@H]2O[C@H](C)[C@@H](O[C@H]3C[C@@](C)(O)[C@@H](OC(=O)CC)[C@H](C)O3)[C@H](N(C)C)[C@H]2O)[C@H]1OC [Midecamycin] (20 µM) | 0.00179 | 0.905 | 0.965 | 0.164 | 0.412 (active) | 0.0271 (active) | 0.143 (active) | 0.909 (inactive) | 1.06 (inactive) | 1.05 (inactive) | 1.05 (inactive) | 0.141 (active)
CCOc1ccc2nc(S(N)(=O)=O)sc2c1 [Ethoxzolamide] (20 µM) | 0.955 | 0.957 | 0.989 | 0.925 | 1.04 (inactive) | 0.934 (inactive) | 0.994 (inactive) | 1.27 (inactive) | 0.997 (inactive) | 0.981 (inactive) | 0.989 (inactive) | 1 (inactive)
COc1ccc(-c2ccc3cc(C(=O)O)ccc3c2)cc1C12CC3CC(CC(C3)C1)C2 [Adapalene] (20 µM) | 0.829 | 1 | 1.04 | 1.18 | 1.02 (inactive) | 0.96 (inactive) | 1.04 (inactive) | 1.02 (inactive) | 1 (inactive) | 1.02 (inactive) | 0.994 (inactive) | 1.06 (inactive)
CCOCC(O)COc1ccc(NC(=O)CC[S+](C)C)cc1 (stereo not drawn) [Suplatast Tosylate] (20 µM) | 0.999 | 1.04 | 0.988 | 1 | 1.03 (inactive) | 1.01 (inactive) | 0.978 (inactive) | 1.04 (inactive) | 1.02 (inactive) | 0.989 (inactive) | 0.991 (inactive) | 0.909 (inactive)
CCCC(=O)N1CCCN(c2nc(N)c3cc(OC)c(OC)cc3n2)CC1 [Bunazosin hydrochloride] (20 µM) | 1.05 | 1.05 | 1 | 1.06 | 1.04 (inactive) | 1.02 (inactive) | 1 (inactive) | 0.989 (inactive) | 0.996 (inactive) | 0.996 (inactive) | 0.984 (inactive) | 1.03 (inactive)
CC(C)(C)NCC(O)c1cc(O)cc(O)c1 (stereo not drawn) [Terbutaline hemisulfate] (20 µM) | 0.98 | 1.02 | 1.05 | 1.11 | 1.02 (inactive) | 1.05 (inactive) | 1.06 (inactive) | 1.05 (inactive) | 0.985 (inactive) | 0.932 (inactive) | 0.993 (inactive) | 1.06 (inactive)
c1ccc(C2CN3CCSC3=N2)cc1 (stereo not drawn) [Tetramisole hydrochloride] (20 µM) | 0.855 | 0.574 | 1.07 | 0.976 | 1.04 (inactive) | 0.939 (inactive) | 1.01 (inactive) | 1.33 (inactive) | 1.03 (inactive) | 2 (active) | 0.992 (inactive) | 1.03 (inactive)
C[C@@](Cc1ccc(O)c(O)c1)(NN)C(=O)O [Carbidopa] (20 µM) | 0.93 | 0.989 | 1.03 | 0.905 | 0.98 (inactive) | 1.04 (inactive) | 1 (inactive) | 1.05 (inactive) | 1.01 (inactive) | 0.994 (inactive) | 1 (inactive) | 0.963 (inactive)
COc1cc(N)c(Cl)cc1C(=O)NC1CCN(Cc2ccccc2)CC1 [Clebopride maleate] (20 µM) | 1.05 | 0.95 | 0.981 | 0.875 | 1 (inactive) | 1.01 (inactive) | 0.985 (inactive) | 0.926 (inactive) | 0.976 (inactive) | 0.984 (inactive) | 0.999 (inactive) | 0.985 (inactive)
O=C(O)/C=C/c1ccc(Cn2ccnc2)cc1 [Ozagrel hydrochloride] (20 µM) | 0.923 | 0.982 | 0.994 | 0.975 | 1.02 (inactive) | 1.01 (inactive) | 1.04 (inactive) | 1.01 (inactive) | 0.993 (inactive) | 1.01 (inactive) | 0.986 (inactive) | 0.999 (inactive)
CC(=O)OCC(=O)[C@@]1(O)CC[C@H]2[C@@H]3CCC4=CC(=O)CC[C@]4(C)[C@H]3[C@@H](O)C[C@@]21C [Cortisol acetate] (20 µM) | 1.13 | 1.03 | 1.04 | 1 | 0.896 (inactive) | 0.975 (inactive) | 0.979 (inactive) | 0.987 (inactive) | 0.993 (inactive) | 0.97 (inactive) | 1.01 (inactive) | 0.953 (inactive)
